Sampled rows, rich in hits. Any-hit rate of the full collection: about 7.4%.
NPC1 promoter act: activates the NPC1 promoter; Huh7 NPC1 promoter luciferase reporter, 24 h; Potency, µM (highest dose often 9.22 µM), for the others: at the top dose activation, usual class: activators; hit rate 2.4% among 320,000; AID 485313; further: % of control where 0% means no effect; nearly all actives have a fitted effect of over 60% in size
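Luminescence from an NPC1 promoter-driven luciferase reporter in stably transfected Huh7 cells was measured after 24 h compound treatment at 37 °C, followed by 10 min ambient incubation with luciferase detection reagent.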
Rab9 promoter act: activators of Rab9 promoter. Potency, µM (top dose mostly 9.22 µM), inactives show at the top dose activation, negative = inhibition, most hits filed as activators. Huh7 Rab9 promoter-luciferase reporter, luminescence, 24 h. hit rate 2.8% among 320,000; further: % of control where 0% means no effect; nearly all actives have a fitted effect of over 60% in size
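Cells were plated at 1500 per well in reduced-serum medium with 10% FBS and left 2 h. Compound in DMSO was then added for 24 h at 37 °C. Reporter signal was read by luminescence after 10 min with luciferase detection reagent.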
FLuc modulator: firefly luciferase modulation, counter-screen for miR-21 project; P08659; purified FLuc, Km substrates, luminescence inhibition; hit rate 6.9% among 360,000; Potency, µM (titrated, usually from 57.5 µM), for the others: top-dose activity change, negative = inhibition, most hits filed as inhibitors;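 further: plate controls were vehicle for no effect and reference inhibitor for full effect; nearly all actives have a fitted effect of over 55% in size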
Target sequence (P08659 whole entry, looked up): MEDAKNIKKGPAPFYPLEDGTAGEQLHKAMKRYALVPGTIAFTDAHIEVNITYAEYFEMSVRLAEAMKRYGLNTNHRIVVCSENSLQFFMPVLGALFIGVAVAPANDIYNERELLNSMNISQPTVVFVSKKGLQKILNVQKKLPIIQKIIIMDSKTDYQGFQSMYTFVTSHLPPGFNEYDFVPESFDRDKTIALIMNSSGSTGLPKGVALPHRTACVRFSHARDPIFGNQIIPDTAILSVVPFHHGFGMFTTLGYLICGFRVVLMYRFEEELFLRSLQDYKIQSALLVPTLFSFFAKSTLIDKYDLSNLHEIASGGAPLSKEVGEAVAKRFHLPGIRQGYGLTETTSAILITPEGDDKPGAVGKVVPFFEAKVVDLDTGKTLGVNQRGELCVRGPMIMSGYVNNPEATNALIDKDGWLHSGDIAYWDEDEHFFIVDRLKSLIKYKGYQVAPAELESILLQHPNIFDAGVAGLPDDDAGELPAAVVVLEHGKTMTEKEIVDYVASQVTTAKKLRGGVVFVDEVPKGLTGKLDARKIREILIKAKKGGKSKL
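Purified P. pyralis luciferase (10nM final) with 10uM D-luciferin and 10uM ATP (Km levels) in 50mM Tris acetate pH 7.5, 10mM Mg acetate, 0.01% Tween-20, 0.05% BSA; qHTS 6-point titration, ~60 µM downward; luminescence read.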
SMN2 splice enh: enhancers of SMN2 splice variant expression; HEK293 SMN2-luciferase splicing reporter, luminescence, 30-36 h; Potency, µM (highest dose often 46.1 µM), without a hit: at the highest dose activity change, positive = activation, hits mostly activators; hit rate 2.8% among 210,000; AID 1458; further: % of control where 0% means no effect; nearly all actives have a fitted effect of over 55% in size
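qHTS luciferase splicing reporter: luminescence rises when SMN2 exon 7 is included in transfected HEK293 cells. Compound exposure lasted 30-36 h at 37C, with 4.5 mM final sodium butyrate as control, followed by a ONE-Glo read.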
ELG1 genotoxic: genotoxicity induction in ELG1-luciferase HEK293T cells. hit rate 1.3% among 330,000. Potency, µM (series often up to 46 µM), without a hit: top-dose activity change, positive = activation, usual class: activators. HEK293T ELG1-luciferase reporter, luminescence, 16 h; further: % of control where 0% means no effect; nearly all actives have a fitted effect of over 60% in size
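Luminescence read-out: rising ELG1-luciferase signal, reflecting elevated ELG1 protein under genetic stress, flags genotoxic compounds. Cells were treated for 16 hr at 37 °C before ONE-Glo detection.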
* = called active by the depositor; ? = inconclusive; · = no result shown. The call rests on the fitted dose curve; in most records, active means well fitted curve in the direction sought with a large enough effect; inconclusive means small, poorly fitted or top-dose-only effect, or another doubt; inactive means no such curve, though single readings can be large; an effect the other way counts as inactive or inconclusive. Potency means the concentration at half of the fitted maximal effect.

SMILES	NPC1 promoter act	Rab9 promoter act	FLuc modulator	SMN2 splice enh	ELG1 genotoxic
Cc1ccc(NC(=S)N2CCc3[nH]c4ccccc4c3C2)cc1	1%	0%	-19%	·	0%
CSc1cccc(NC(=O)Nc2ccccc2OCc2cc(=O)n3cc(C)ccc3n2)c1	·	·	3µM*	·	·
CNS(=O)(=O)c1cccc(C(=O)OCC(=O)c2ccc3c(c2)OCCO3)c1	9%	20%	0.38µM*	·	-1%
Cc1cc(NC(=O)c2ccco2)ncc1NC(=O)Cc1ccccc1	?	3.2µM*	17µM*	8%	17%
COC(=O)C1C(=O)c2c([nH]c(C(=O)OC3CCCC3C)c2C)CC1C (stereo not given)	1.6µM*	1.4µM*	2.4µM*	11µM*	4.6µM*
Cc1ccc(S(=O)(=O)Nc2ccc3c(c2)OCCO3)cc1C	-3%	0%	21µM*	·	5%
COC(=O)C1=C(O)/C(=C\c2sccc2C)N=C1C	-1%	-3%	?	1%	1%
COc1cccc(/C=C2\SC(=S)N(N3CCOCC3)C2=O)c1OC	-2%	-3%	17µM*	3%	?
COC(=O)C1=C(C)N(Cc2ccccc2)C(=NCC2CC2)N[C@H]1c1ccc(Br)cc1	0%	-12%	1%	·	·
Cc1c(C=C2C(=O)c3ccccc3C2=O)cc(C#N)n1C	-4%	-5%	1%	·	-2%
CC(=O)Nc1cccc(NC(=O)C2(c3cccs3)CCOCC2)c1	·	·	-1%	·	·
Cc1cccc2nc(CSc3ncccc3C(=O)O)cn12	-3%	1%	27µM*	3%	5%
CCC(=O)Nc1ccc(NC(=O)c2ccc3ccccc3c2)cc1	14%	9%	0%	·	9%
CCOC(=O)C1=C(C)NC(C)=C(C(=O)OCC)C1c1ccc(O)cc1	0%	12%	3%	13µM*	14%
CCc1ccc(NC(=O)c2nn(-c3ccc(OC)cc3)c(=O)c3c2c2ccccc2n3C)cc1	·	·	-1%	12%	·
N#Cc1c(N2CCCC(O)C2)nc(N)c2c(N)nc3c(c12)CC(=O)N3C12CC3CC(CC(C3)C1)C2 (stereo not given)	-3%	-11%	5.4µM*	-85%	-8%
COc1cccc(C(=O)Oc2ccc(/C=N/Nc3ccc(C(=O)O)cc3)cc2OC)c1	0.45µM*	?	24µM*	·	?
CCCCc1ccc(NC(=O)CSc2nc3ccccc3nc2N2CCCCC2)cc1	·	·	-1%	10%	·
CCN(CC)C(=O)c1ccc(C(=O)Nc2ccc(F)cc2)cc1	17%	?	?	·	?
O=C(Nc1ccc(Cl)cc1C(=O)Nc1ccncc1)c1ccco1	2%	8%	-17%	32µM*	-12%
Cc1cccn2c(=O)c3cc(C(=O)NCc4ccccc4Cl)sc3nc12	·	·	-5%	-3%	·
Cc1cccc(C(=O)Nc2ccc(-c3nc4cc(C(C)C)ccc4o3)cc2)c1	·	·	?	-3%	·
Cc1c(Cl)cccc1NC(=O)CSc1ncc(S(=O)(=O)c2ccc(C(C)C)cc2)c(=O)[nH]1	·	·	7.6µM*	-5%	·
COc1ccc(OC)c(CNC(=O)c2ccc3nc(C(C)C)oc3c2)c1	·	·	-7%	·	·
CSc1ncccc1C(=O)Nc1nc(C(C)(C)C)cs1	17%	18%	17µM*	·	12%
SMILES	NPC1 promoter act	Rab9 promoter act	FLuc modulator	SMN2 splice enh	ELG1 genotoxic
O=C(Nc1ccccc1Cl)C(=O)c1cn(CC(=O)N2CCOCC2)c2ccccc12	3.5µM*	2.5µM*	0.38µM*	·	?
Cc1cc(C)c2c(c1)N[C@H](c1cccs1)[C@@H]1CCO[C@H]21	-4%	0%	2%	·	0%
O=C(Nc1ccccc1)c1ccc(NC(=O)C2CC2)cc1	1.6µM*	2.8µM*	7.6µM*	·	21µM*
Cc1cc2ncn(/N=C/c3cc(Br)ccc3O)c2cc1C	10%	2%	-2%	-1%	-2%
C=CCNc1nc2c3ccccc3n(C(C)=O)c2s1	21%	23%	24µM*	-3%	?
COc1cccc(C2C(C(=O)Nc3ccccc3OC)=C(C)Nc3nc4ccccc4n32)c1 (stereo not given)	·	·	-2%	23%	·
CN1CCN(C(=O)c2ccc(-c3cccs3)s2)CC1	1.8µM*	2.2µM*	11µM*	·	?
Cc1cc(Cl)cc2sc(NC(=O)C3CC3)nc12	14%	4%	1%	·	-1%
CC1CCc2nc(/C(C#N)=C/c3cccnc3)sc2C1 (stereo not given)	?	1.3µM*	2.1µM*	2µM*	2.3µM*
